In PubChem BioAssay:
Activity calls are given as the source filed them.

Experiments:
[1] = resazurin metabolic signal in HepG2 cells – cell-based, resazurin fluorescence, 24 h, PK04 Diversity Set, profiling panel (AID 1172); settings: HepG2 viability, higher = more signal; further: test concentration not given here
[2] = budding yeast growth changes without added modifier – OD600, strain BY4716, 24 h, basal condition, primary screen (AID 1173); settings: S. cerevisiae BY4716 growth, OD600, 24 h; higher = more signal, called active from +8 up or from −8 down
[3] = viability profiling in MM1S myeloma cells – cell-based, resazurin fluorescence, basal, 24 h, PK04 Diversity Set, profiling panel (AID 1174); settings: higher = more signal, called active from +8 up or from −8 down;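 further: MM1S multiple myeloma cell line; test concentration not given here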
[4] = biological target: Dihydroorotate dehydrogenase (quinone), mitochondrial (Plasmodium falciparum (isolate 3D7)) (UniProt Q08210); experiment: inhibition of P. falciparum DHODH – biochemical, C-terminal His tag, absorbance 600 nm, primary screen (AID 1175); settings: PfDHODH enzyme, DCIP absorbance 600 nm; higher = more signal, called active from +8 up or from −8 down;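 further: recombinant parasite enzyme with a five histidine tag at its C terminus; test concentration not given here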
Chain of Dihydroorotate dehydrogenase (quinone), mitochondrial (Plasmodium falciparum (isolate 3D7)) (Q08210 whole entry, looked up): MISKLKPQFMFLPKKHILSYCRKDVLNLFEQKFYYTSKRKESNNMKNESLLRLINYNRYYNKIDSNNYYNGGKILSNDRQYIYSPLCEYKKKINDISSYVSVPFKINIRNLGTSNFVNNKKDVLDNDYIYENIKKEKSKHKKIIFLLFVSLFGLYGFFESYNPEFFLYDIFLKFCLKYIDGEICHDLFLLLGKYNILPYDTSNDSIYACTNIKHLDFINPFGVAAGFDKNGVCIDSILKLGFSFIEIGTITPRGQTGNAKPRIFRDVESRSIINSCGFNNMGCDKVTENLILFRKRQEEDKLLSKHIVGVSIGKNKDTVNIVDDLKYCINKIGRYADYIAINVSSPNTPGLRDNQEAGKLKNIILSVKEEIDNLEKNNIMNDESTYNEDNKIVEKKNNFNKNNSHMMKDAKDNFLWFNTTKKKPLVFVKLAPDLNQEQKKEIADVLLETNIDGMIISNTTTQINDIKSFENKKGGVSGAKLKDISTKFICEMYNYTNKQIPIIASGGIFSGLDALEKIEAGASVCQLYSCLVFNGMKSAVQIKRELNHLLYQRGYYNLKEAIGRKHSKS

[5] = growth modulation of vineyard yeast isolate – strain RM11-1a, OD600, basal, 24 h, primary screen (AID 1177);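 further: cultures grown under basal conditions with no added stressor; test concentration not given here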; settings: S. cerevisiae RM11-1a growth, OD600, 24 h; higher = more signal, called active from +8 up or from −8 down
[6] = growth of efflux-deficient E. coli DRC39 – strain DRC39, OD650, 24 h, E. coli filamentation inducers, primary screen (AID 1178);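 further: growth measured as culture turbidity by optical density at 650 nm; test concentration not given here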; settings: E. coli DRC39 acrAB, higher = more signal, called active from +8 up or from −8 down
[7] = growth of efflux-deficient E. coli DRC39 – strain DRC39, OD650, 48 h, E. coli filamentation inducers, primary screen (AID 1179);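 further: screen aims at cell division blockers that make cells filament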; settings: E. coli DRC39 delta-acrAB growth, higher = more signal, called active from +8 up or from −8 down
[8] = viability profiling in RPMI8226 myeloma cells – cell-based, resazurin fluorescence, basal, 24 h, PK04 Diversity Set, profiling panel (AID 1180); settings: higher = more signal;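 further: RPMI8826 multiple myeloma cell line at 5000 cells per well; test concentration not given here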
[9] = biological target: E3 ubiquitin-protein ligase XIAP (Homo sapiens) (UniProt P98170); experiment: small molecules binding XIAP protein – biophysical, small-molecule microarray, fluorescence 635 nm, primary screen (AID 1181); settings: higher = more signal;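 further: score merges 667 nm emission and signal to noise over triplicate slides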
Chain of E3 ubiquitin-protein ligase XIAP (Homo sapiens) (P98170 whole entry, looked up): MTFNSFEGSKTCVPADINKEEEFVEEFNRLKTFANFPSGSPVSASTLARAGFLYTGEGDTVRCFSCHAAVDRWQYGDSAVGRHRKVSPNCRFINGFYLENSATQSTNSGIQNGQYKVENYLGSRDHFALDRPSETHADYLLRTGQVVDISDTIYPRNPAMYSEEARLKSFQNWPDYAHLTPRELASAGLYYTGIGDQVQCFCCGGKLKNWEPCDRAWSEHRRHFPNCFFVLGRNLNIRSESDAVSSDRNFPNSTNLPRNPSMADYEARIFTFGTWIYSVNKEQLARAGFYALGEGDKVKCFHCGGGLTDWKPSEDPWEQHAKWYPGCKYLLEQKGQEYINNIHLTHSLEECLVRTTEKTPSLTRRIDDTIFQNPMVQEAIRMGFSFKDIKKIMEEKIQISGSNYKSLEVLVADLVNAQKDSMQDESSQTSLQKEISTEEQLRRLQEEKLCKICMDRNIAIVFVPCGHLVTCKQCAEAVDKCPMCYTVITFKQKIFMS

Structure (SMILES)	z-score [1]	z-score [2]	z-score [3]	composite z-score [4]	z-score [5]	z-score [6]	z-score [7]	z-score [8]	composite z-score [9]
O=C1O[C@@H](c2ccccc2)[C@@H](c2ccccc2)N2[C@@H](c3ccccc3OCCO)[C@]3(C(=O)Nc4ccc(C#CC5=CCCCC5)cc43)[C@@H](C(=O)O)[C@H]12	0.172	-0.5 (inactive)	-2.81 (inactive)	-4.84 (inactive)	3.46 (inactive)	0.175 (inactive)	0.45 (inactive)	-5.59	0.105
CO[C@@H]1COC(=O)[C@H](C)NC(=O)CC=C[C@@H](C)[C@H](NS(=O)(=O)c2ccc(C)cc2)COC(=O)CC=C[C@@H]1C	0.825	-0.364 (inactive)	0.507 (inactive)	0.605 (inactive)	0.655 (inactive)	0.798 (inactive)	0.547 (inactive)	0.271	-0.0835
CO[C@H]1COC(=O)[C@@H](OCc2ccccc2)C=C[C@H](C)[C@@H](OC)COC(=O)[C@H](OCc2ccccc2)C=C[C@@H]1C	1.12	-2.2 (inactive)	1.6 (inactive)	-1.11 (inactive)	-3.47 (inactive)	0.422 (inactive)	-0.97 (inactive)	0.193	-0.148
C=CCC(OC(C)=O)[C@@H]1[C@@H](N(Cc2ccc(-c3ccccc3)cc2)C(=O)c2ccc(C)cc2)c2cc(OCCCO)ccc2N1C(=O)c1ccc(-c2ccccc2)cc1 (some centres not stated)	2.15	-1.71 (inactive)	1.55 (inactive)	-1.08 (inactive)	-3.45 (inactive)	2.05 (inactive)	1.27 (inactive)	1.51	-0.467
C=CCc1cccc([C@@H]2[C@@H](C)CC[C@H]3C(=O)N4[C@H](c5cccc(CC=C)c5)[C@@H](C)CC[C@H]4C(=O)N23)c1	2.52	-1.2 (inactive)	0.778 (inactive)	-1.76 (inactive)	1.1 (inactive)	0.55 (inactive)	-0.184 (inactive)	-1.11	-0.187
CO[C@H]1O[C@H](CO)[C@@H](OC(=O)Nc2ccccc2)[C@H](OC(=O)Nc2ccc3c(c2)OCO3)[C@@H]1OC(=O)Nc1ccc2c(c1)OCO2	-0.667	-0.0273 (inactive)	0.238 (inactive)	-0.167 (inactive)	1.21 (inactive)	1.84 (inactive)	0.228 (inactive)	-0.365	0.136
COC(=O)C1=CC(c2ccc(CO)cc2)=CC(C2CC2)N(Cc2sc3ccccc3c2Cl)C=C1C(=O)OC (configuration not stated)	0.0452	-4.51 (inactive)	-2.01 (inactive)	-0.245 (inactive)	-0.844 (inactive)	-2.1 (inactive)	-1.67 (inactive)	-1.75	0.0909
CN1CCC(CCCO)=CC1C1CC1 (configuration not stated)	0.413	-0.821 (inactive)	1.18 (inactive)	-1.13 (inactive)	-1.57 (inactive)	0.887 (inactive)	0.611 (inactive)	0.63	0.77
CCC(=O)[C@]12O[C@@]3([C@@H]4C(=O)OCC[C@@H]41)N(CC)C(C)=C(C(=O)OC)[C@@H](c1ccccc1)N3C2=O	0.121	-2.81 (inactive)	-0.01 (inactive)	-0.191 (inactive)	-0.805 (inactive)	-0.772 (inactive)	0.09 (inactive)	0.74	0.0178
C=C(CCCC)C(=O)CC[C@@H](OC(=O)c1cccnc1)c1cccc(OCCO)c1	0.147	-1.41 (inactive)	-4.18 (inactive)	-1.57 (inactive)	0.0831 (inactive)	1.24 (inactive)	0.543 (inactive)	-4.13	-0.104
CN(C)CCCC[C@@H]1NC(=O)[C@@H]2C[C@H](C(=O)O)[C@H](c3ccc(O)cc3)N2C1=O	-1.15	-0.976 (inactive)	1.2 (inactive)	-0.621 (inactive)	-0.422 (inactive)	0.994 (inactive)	-0.0998 (inactive)	0.493	0.101
C[C@@H]1CC[C@H]2C(=O)N3CCC[C@H]3C(=O)N2[C@H]1c1ccc(Br)cc1	1.55	-0.654 (inactive)	0.864 (inactive)	0.238 (inactive)	0.393 (inactive)	0.898 (inactive)	0.8 (inactive)	0.506	-0.193
C[C@]1(C(=O)NCc2ccccc2)c2ccccc2C(=O)N(Cc2cc(C(F)(F)F)cc(C(F)(F)F)c2)[C@H]1c1ccc(CO)cc1	-0.331	-1.35 (inactive)	0.865 (inactive)	-1.4 (inactive)	-2.4 (inactive)	1.04 (inactive)	0.528 (inactive)	1.12	-0.177
C[N+](C)(C)CCCCNC(=O)[C@@H]1C[C@@H]2C(=O)N3CCC[C@H]3C(=O)N2[C@@H]1c1cccc(OCCO)c1	0.0931	0.0521 (inactive)	0.982 (inactive)	-31.2 (active)	-1.27 (inactive)	0.497 (inactive)	0.0567 (inactive)	0.947	-0.0619
C=CC[C@@]1(C(=O)N2CCOCC2)N=C(c2ccc(OCCCO)cc2)O[C@@H]1c1ccccc1	0.781	-1.69 (inactive)	1.1 (inactive)	0.702 (inactive)	1.45 (inactive)	0.788 (inactive)	-0.0676 (inactive)	1.02	-0.167
COc1ccc([Si](C)(C)[C@H]2[C@H](CCO)O[C@@]3(C(=O)N(Cc4ccccc4)c4ccc(N5C(=O)c6cccc7cccc5c67)cc43)[C@@H]2C)cc1	0.175	0.432 (inactive)	-2.33 (inactive)	0.386 (inactive)	4.08 (inactive)	2.4 (inactive)	2.17 (inactive)	-2.04	-0.0473
CCN1C(C)=C(C(=O)OC)[C@@H](c2ccccc2)N2C(=O)[C@](O)(C(=O)OC)[C@@H](c3ccccc3)C(C(=O)c3ccccc3)=C12	2.22	-3.46 (inactive)	1.06 (inactive)	0.208 (inactive)	-0.785 (inactive)	1.55 (inactive)	1.39 (inactive)	1.57	-0.101
O=C(O)[C@@H]1Cc2c([nH]c3ccccc23)[C@@H](c2ccccc2)N1	0.326	-0.949 (inactive)	1.14 (inactive)	-0.36 (inactive)	-0.19 (inactive)	-0.266 (inactive)	0.0747 (inactive)	0.724	-0.127
CCCCO[C@H]1C[C@H]2C(Br)=C[C@@]1(CO)C(=O)[C@]21CO1	1.24	-3.84 (inactive)	1.07 (inactive)	-0.343 (inactive)	-1.86 (inactive)	2.66 (inactive)	1.48 (inactive)	0.999	-0.02
C=CC[C@@]12N=C(c3ccc(OCCCO)cc3)O[C@@H]1c1ccccc1CN(Cc1ccccc1)C2=O	-0.806	-0.251 (inactive)	-3.75 (inactive)	1.27 (inactive)	1.77 (inactive)	1.4 (inactive)	0.485 (inactive)	-3.21	-0.0473
CCCC/C=C/[C@H]([C@@H](O)Cc1ccccc1)N(CC#Cc1ccccc1)Cc1ccccc1Br	1.65	-1.44 (inactive)	0.579 (inactive)	0.197 (inactive)	0.994 (inactive)	2.75 (inactive)	1.19 (inactive)	0.788	-0.039
C=CC[C@]1(C(N)=O)N=C(c2ccc(OCCCO)cc2)O[C@H]1c1ccccc1CN=[N+]=[N-]	0.394	-1.06 (inactive)	1.06 (inactive)	0.199 (inactive)	-0.592 (inactive)	2.91 (inactive)	1.21 (inactive)	1.1	-0.16
C[C@@H]1CC[C@H]2C(=O)N3[C@@H](CC[C@@H](C)[C@@H]3c3cccc(N4CCOCC4)c3)C(=O)N2[C@H]1c1cccc(Br)c1	1.05	-1.89 (inactive)	0.328 (inactive)	-0.0779 (inactive)	-0.123 (inactive)	0.401 (inactive)	0.238 (inactive)	1.37	-0.111
C=CCNC(=O)[C@H]1[C@@H]2C(=O)O[C@@H](c3ccccc3)[C@@H](c3ccccc3)N2[C@@H](c2ccc(O)cc2)[C@]12C(=O)Nc1ccc(C#CCNC(N)=O)cc12	0.435	-0.558 (inactive)	0.476 (inactive)	-0.438 (inactive)	-0.381 (inactive)	0.574 (inactive)	0.771 (inactive)	0.917	0.0223
CC(=O)NCCCC[C@@H]1NC(=O)[C@@H]2C[C@H](C(=O)NCCCCCNC(=O)CS)[C@H](c3ccc(O)cc3)N2C1=O	1.25	-0.774 (inactive)	1.19 (inactive)	-0.961 (inactive)	-3.21 (inactive)	2.5 (inactive)	2.03 (inactive)	0.833	-0.131
[N-]=[N+]=NCc1ccccc1C[C@]1(C(N)=O)N=C(c2ccc(OCCCO)cc2)O[C@H]1c1ccccc1CN=[N+]=[N-]	-0.668	-3.26 (inactive)	-1.04 (inactive)	-2.42 (inactive)	-3.31 (inactive)	2.63 (inactive)	0.258 (inactive)	-1.46	0.0685
Cc1ccc(S(=O)(=O)N[C@H]2COC(=O)CC=C[C@H](C)COC(=O)N[C@@H](C)C(=O)CC=C[C@@H]2C)cc1	0.115	-0.949 (inactive)	1.71 (inactive)	0.32 (inactive)	-0.698 (inactive)	0.583 (inactive)	0.286 (inactive)	1.06	-0.0282
C[C@H]1COC(=O)[C@H](Cc2ccccc2)NC(=O)[C@@H](C)COC(=O)[C@H](Cc2ccccc2)NC1=O	0.24	-1.23 (inactive)	1.04 (inactive)	0.063 (inactive)	-1.43 (inactive)	0.253 (inactive)	-0.156 (inactive)	1.28	-0.127
